In PubChem BioAssay AID434962 (The Scripps Research Institute Molecular Screening Center, 2010):
The campaign covered roughly 320,000 compounds. About 1,300 (0.41%) were called active. This is one part of a sample in which actives are shown more often than they occur.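 How the source made its calls: active means percent inhibition above the average of all tested compounds plus 3 SD, set per screening campaign (cut at about 16% in these data); inactive means the rest.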

Biological target: Insulin-degrading enzyme (Homo sapiens) (UniProt P14735)
Sequence (P14735 whole entry, looked up): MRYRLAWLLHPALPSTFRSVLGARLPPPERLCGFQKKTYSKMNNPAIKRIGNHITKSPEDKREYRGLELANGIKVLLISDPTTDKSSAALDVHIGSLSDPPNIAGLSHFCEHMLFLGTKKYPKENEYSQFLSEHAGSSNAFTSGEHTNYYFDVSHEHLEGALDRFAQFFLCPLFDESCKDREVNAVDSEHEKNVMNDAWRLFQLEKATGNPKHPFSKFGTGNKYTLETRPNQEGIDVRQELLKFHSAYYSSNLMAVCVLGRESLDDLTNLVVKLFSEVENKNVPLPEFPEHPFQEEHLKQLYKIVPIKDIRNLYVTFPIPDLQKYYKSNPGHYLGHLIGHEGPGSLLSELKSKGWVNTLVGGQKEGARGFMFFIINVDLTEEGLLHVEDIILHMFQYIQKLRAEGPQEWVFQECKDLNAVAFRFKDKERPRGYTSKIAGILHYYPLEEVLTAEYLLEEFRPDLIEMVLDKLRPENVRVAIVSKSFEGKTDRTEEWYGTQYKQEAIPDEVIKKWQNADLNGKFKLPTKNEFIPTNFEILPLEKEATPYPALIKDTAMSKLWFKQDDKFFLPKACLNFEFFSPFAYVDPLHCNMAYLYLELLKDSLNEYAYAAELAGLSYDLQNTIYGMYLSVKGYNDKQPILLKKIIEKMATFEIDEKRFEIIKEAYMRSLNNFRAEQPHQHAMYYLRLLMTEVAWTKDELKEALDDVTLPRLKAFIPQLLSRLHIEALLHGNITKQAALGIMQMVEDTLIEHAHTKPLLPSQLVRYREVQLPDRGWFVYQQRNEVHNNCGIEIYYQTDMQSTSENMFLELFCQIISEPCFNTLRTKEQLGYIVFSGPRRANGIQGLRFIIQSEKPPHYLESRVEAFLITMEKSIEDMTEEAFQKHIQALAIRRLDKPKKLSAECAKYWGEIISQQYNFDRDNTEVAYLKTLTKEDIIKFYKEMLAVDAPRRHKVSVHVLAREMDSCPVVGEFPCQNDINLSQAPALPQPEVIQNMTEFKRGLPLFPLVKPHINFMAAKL
Assay: human IDE inhibitors in live cells, primary screen, fluorescence polarization, HEK cells, FAbetaB substrate (AID 434962);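 further: IDE supplied by intact live HEK cells; FP after avidin binding of uncleaved biotin substrate so inhibition keeps polarization high; 0% = DMSO wells and 100% = 60 µM reference IDE inhibitor Ii1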
Conditions: FAbetaB cleavage, at 5.59 µM, active compounds read high

Compound	inhibition
COc1ccc(/C=C2\CCCC3C2=NN(C(=O)c2scnc2C)C3c2ccc(OC)cc2)cc1 (configuration not stated)	-0.54% (inactive)
Cc1ccc(NC(=O)C2CCN(S(=O)(=O)c3ccc4c(c3)NC(=O)CO4)CC2)cc1C	-0.04% (inactive)
COc1cccc(CNC(=O)C2CCCN(c3ncnc4c3nc3n4CCCCC3)C2)c1 (configuration not stated)	8.69% (inactive)
Cc1cc(=O)oc2c1ccc1ccccc12	7.29% (inactive)
O=C1N/C(=C/c2cccs2)C(=O)N1Cc1ccc(F)cc1	-2.86% (inactive)
O=C(Nc1ccc(O)cc1)c1ccc(NC(=O)c2ccco2)cc1	3.06% (inactive)
O=C(NCCc1c[nH]c2ccccc12)C1CCN(Cc2ccc(Br)cc2)CC1	-4.77% (inactive)
CCOc1cc(-c2conc2N)cc(OCC)c1OCC	0.37% (inactive)
O=C(N/N=C/c1ccc(OC(=O)c2ccccc2Cl)cc1)c1ccc(O)cc1	17.1% (active)
CCN1/C(=C\c2ccc3ccccc3[n+]2CC)Sc2cc(C)ccc21	73.9% (active)
CCOC(=O)CNC(=O)/C(=C\c1ccc(F)cc1)NC(=O)c1ccccc1	-3% (inactive)
O=C(CCN1C(=O)COc2ccccc21)NCCCN1CCN(c2ccc(F)cc2)CC1	-5.39% (inactive)
Cc1cccn2c(=O)c(/C=C(\C#N)C(N)=O)c(N3CCCCCC3)nc12	15.9% (inactive)
Cc1cc(C)c(/C=C2\C(=O)Nc3ccccc32)[nH]1	66.2% (active)
COc1ccc(Br)cc1C(=O)NC(=S)Nc1cc(-c2nc3ccccc3[nH]2)ccc1C	24.5% (active)
COc1cccc2cc(C(N)=O)/c(=N\NC(=O)c3ccccc3)oc12	-0.22% (inactive)
O=C(c1cccs1)n1nc(NCc2ccccc2)nc1NCc1ccccc1	-0.3% (inactive)
CCN(CC)C(=O)C(=O)Nc1cccc(Br)c1	1.91% (inactive)
COc1ccc(NC(=O)CSc2nnc(C3CC3)n2C)cc1S(=O)(=O)N1CCCCC1	0.43% (inactive)

Compound	inhibition
O=C(Nc1ccnn1C1CCN(C/C=C/c2ccc(F)cc2)CC1)C1CCCC1	-2.53% (inactive)
COC(=O)c1cc(C(=O)OCC(=O)Nc2cc(C)on2)cc([N+](=O)[O-])c1	0.35% (inactive)
O=C(CSc1ncnc2sccc12)N1CCN(C(=O)c2cccs2)CC1	3.13% (inactive)
CS(=O)(=O)N(Cc1ccc(Cl)cc1)c1ccc(C(=O)NCCSCc2ccco2)cc1	2.58% (inactive)
COc1ccc(NS(=O)(=O)c2ccc(NC(=O)C(C)(C(F)(F)F)C(F)(F)F)cc2)nn1	6.58% (inactive)
CCc1ccc(N(C(=O)c2csnn2)C(C(=O)NC2CCCCC2)c2ccncc2)cc1 (configuration not stated)	3.98% (inactive)
Cc1ccccc1NC(=O)C(C)c1ccc(-c2ccccc2)c(F)c1 (configuration not stated)	4.53% (inactive)
CCN(CC)c1ccc2cc(C(N)=O)/c(=N\NC(=O)c3ccncc3)oc2c1	64.9% (active)
CN(C)/C=C1/Nc2ccccc2C1=O	1.5% (inactive)
Cc1ccc(CC(=O)Nc2ccc(S(=O)(=O)N3CCOCC3)cc2)cc1C	3.81% (inactive)
O=C(/C=C/c1ccccc1)Oc1coc(CSc2ncccn2)cc1=O	4.39% (inactive)
COc1cccc(/C=C/C(=O)OCC(=O)N2CCCc3ccccc32)c1	0.1% (inactive)
COc1cc(/C=C(\C#N)c2nc3c(s2)CC(C)CC3)ccc1O (configuration not stated)	89.3% (active)
Cc1cc(Cl)ccc1OCCCC(=O)NCc1ccncc1	22.1% (active)
Cc1ccc(C)c(NS(=O)(=O)c2ccc(OCC(=O)NCc3cccnc3)cc2)c1	4.06% (inactive)
CN(C)Cc1ccc(F)cc1Sc1cc(Cl)ccc1Cl	7.05% (inactive)
Oc1ccc(N=Cc2sc3ccccc3c2Cl)cc1	0.23% (inactive)
CCN1CCN(C(=O)C2CCCN(S(=O)(=O)c3ccc(OC)c(OC)c3)C2)CC1 (configuration not stated)	-5.73% (inactive)
CS(=O)(=O)N(Cc1ccccc1)c1ccc(C(=O)NN=C2CCCCCC2)cc1	18.7% (active)

Compound	inhibition
CC1=CC(C)(C)Nc2ccc(OC(=O)CN3C(=O)C4CCCCC4C3=O)cc21 (configuration not stated)	23.6% (active)
CCn1c(O)c(N=NC2=NC(=O)CS2)c2cc(C)ccc21	5.14% (inactive)
Cc1ccc(CC(=O)N(C)CC(=O)N(CC(C)C)c2c(N)n(CC(C)C)c(=O)[nH]c2=O)cc1C	-2.63% (inactive)
Cc1cc2c(cc1S(=O)(=O)NCc1ccc(Cl)cc1)OCC(=O)N2	5.28% (inactive)
O=C(Oc1ccc(Br)cc1)c1cccnc1	1.44% (inactive)
CCOc1ccccc1Nc1ccc2nonc2c1[N+](=O)[O-]	-3.97% (inactive)
O=S1(=O)CC(NCc2ccccc2)C(Nc2ccc(Cl)cc2)C1 (configuration not stated)	0.58% (inactive)
N#CC1=C(N)Oc2c(sc3ccccc23)C1c1ccco1 (configuration not stated)	37.7% (active)
CCOC(=O)c1csc(NC(=O)c2ccc(S(=O)(=O)N3CCCC3)cc2)n1	0.72% (inactive)
O=[N+]([O-])c1ccc(N(CCO)Cc2ccccc2)c([N+](=O)[O-])c1	0.66% (inactive)
Nc1c(C(=O)c2cccs2)sc2nsc(SCCN3CCCCC3)c12	23% (active)
Cc1nn(C)cc1C(=O)c1ccccc1	16.3% (active)
Cc1ccc2nc(/C(C#N)=C\c3ccc(OC(=O)c4cccs4)cc3)[nH]c2c1	6.77% (inactive)
CCCCOC(=O)c1ccc(NC(c2ccc(C)cc2)P(=O)(OC)OC)cc1 (configuration not stated)	7.2% (inactive)
CC(=O)c1ccc(S(=O)(=O)Nc2ccc(-c3ccc4nncn4n3)cc2)cc1	2.89% (inactive)
CC(C)(C)C(=O)Nc1ccc(C(=O)N/N=C/c2ccccc2OC(=O)c2ccc(Cl)cc2Cl)cc1	-0.07% (inactive)
CCOC(=O)N1CCN(C(=O)CSc2nc(=O)n3cccc(C)c3n2)CC1	-1% (inactive)
Cc1nc2ccccc2c(=O)n1NC(=O)c1ccccc1	7.25% (inactive)
COc1ccc(/C=C(\C#N)c2c[nH]c3ccccc23)cc1	-0.68% (inactive)
